Eight substances from ChEMBL document CHEMBL1201862, “PubChem BioAssay data set” (2004) can be followed below.

The whole screen tested about 48,000 sequences, of which about 6,100 (13%) were called active. Cut-off read from the data, not from the text of the source: active = GI50 up to about 1.1 µM and inactive = higher. What follows is part of a selection rich in actives, with near analogues and random picks from the rest. Measured potencies and affinities stand elsewhere.

This test concerns SR.
In the case of CISPLATIN, CHEMBL11359, the 50% growth inhibitory concentration (GI50) (usually the concentration that inhibits growth by half) was 618 nM. As for “[Bis(aminomethyl)dimethylsilane]tetrachloroplatinum(IV), CHEMBL2146190”, the figure is 3440 nM. For the substance “[Bis(aminomethyl)diethylsilane]tetrachloroplatinum(IV), CHEMBL2146203”, halving of growth (GI50) required 382 nM. Under “[Bis(aminomethyl)tetramethylenesilane]tetrachloropaltinum(IV), CHEMBL2146189” stands 499 nM; under “mu-(1,7-nanodiamine-N,N')bis-(cis-aminedichloroplatimum (II)), CHEMBL2146215”, 2780 nM; under “[Bis(aminomethyl)pentamethylenesilane]dichloropaltinum(II), CHEMBL2146202”, 1490 nM. Turning to “[Bis(aminomethyl)tetramethylenesilane]dichloropaltinum(II), CHEMBL2146205”, growth was halved (GI50) at 3520 nM. Compared with the last substance, the GI50 is about 2.4-fold higher.

On to “[Bis(aminomethyl)pentamethylenesilane]tetrachloropaltinum(IV), CHEMBL2146204”, for which the 50% growth inhibitory concentration (GI50) came to 422 nM.
